Shown is part of a subset that was picked to be rich in hits.
Pf Dd2 inh = Plasmodium falciparum Dd2 growth inhibition | AID 1347417 | P. falciparum Dd2 growth, SYBR Green, 72 h | Potency, µM (series often up to 28.9 µM), most hits filed as inhibitors | actives 4.3% (n = 120,000); active = well fitted inhibition curve with a large enough effect; also: nearly all actives have a fitted effect of over 65% in size
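Infected erythrocytes (Dd2, 0.3% parasitemia, 2.5% hematocrit final) are added to compound in RPMI-1640/Albumax II medium, grown 72 h at 37C in low oxygen, then lysed with saponin/Triton-X containing SYBR Green and read by fluorescence.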
Hits are given with their value; – = inactive; [ ] = dose if it differs, or a comment.

SMILES | Pf Dd2 inh
Cc1cccc(CNC(=O)c2ccc(Cn3c(SCc4cccc(F)c4)nc4cccnc43)cc2)c1 | –
O=C(O)c1cncc(-c2cccc(CN3CCOCC3)c2)n1 | –
COc1ccccc1CCN1CCCC(CN(C)C(=O)CN2C(=O)CNC2=O)C1 (configuration not stated) | –
COc1cccc(C(=O)Nc2cccc(C(=O)OCc3cc(=O)n4nc(C(C)C)sc4n3)c2)c1 | –
Cc1ccc(NC(=O)Cn2c(SCc3cccc(F)c3)nc3ccncc32)c(C)c1 | –
Cc1cccc(NC(=O)c2c(Br)sc3c2CCCC3)c1 | –
Cc1ccc(C2=Nc3ccccc3N(CC(=O)NCc3ccc(F)cc3)C(=O)C2)cc1C | –
CCN(CC)C(=O)Cn1cc(SCC(=O)Nc2ccc(C)cc2)c2ccccc21 | –[5.79 µM]
Cc1ccc(N2CCC(NC(=O)c3cccc(Br)c3)C2=O)cc1 (configuration not stated) | –
O=S(=O)(N[C@H]1[C@H](O)[C@H](O)C[C@@H]1c1cncnc1)c1ccc(C(F)(F)F)cc1 | –
N#Cc1cccc(-c2ccnc(N[C@H]3CO[C@H]4[C@@H]3OC[C@H]4OC(=O)NC3CCCCC3)n2)c1 | –
Clc1ccc(-c2cnc([C@@H]3COCCN3CC3CC3)[nH]2)s1 | –
O=C(c1cccc(Cl)c1)N1CCC2(CC1)CCN(Cc1cccs1)c1ccccc1O2 | 7.9µM
COc1ccccc1C1C=C(c2ccc(C(C)C)cc2)Nc2nnnn21 (configuration not stated) | –
COc1ccc(CCNC(=O)CN2C(=O)C(c3ccccc3)=NC23CCCC3)cc1OC | –
COc1ccc(NC(=O)Cn2c(=O)n(Cc3ccccc3Cl)c(=O)c3cc(OC)c(OC)cc32)cc1 | –
COCCc1noc([C@@H]2CC(F)(F)CN2C(=O)Cn2cc(C)cn2)n1 | –
Cc1ccc(Cc2nc3ccccc3nc2SCC(=O)NCCC(C)C)cc1 | –
CC(C)c1nc2c(c(-c3ccc(O)cc3)n1)CCN(CC1CCCCC1)CC2 | 1.1µM
O=C(Cn1ncc2c3ccccc3n(Cc3cccc(Cl)c3)c2c1=O)NCCCc1ccccc1 | –
OC1(c2csc(CN3CCc4ccccc4C3)n2)CCN(C2CCC2)CC1 | 10µM
CCCCN(C)C(=O)c1csc(N2CCN(c3ccccc3)CC2)n1 | 11.2µM
O=C(N[C@@H]1CN(Cc2ccccc2)C[C@H]1CO)c1cccnc1 | –
Cc1ccc(-c2cccc(C(=O)N3CCCC(O)(CN4CCCC4)C3)c2)o1 (configuration not stated) | 11µM
O=C(O)c1ccc(-c2nc3ncccc3[nH]2)cc1 | –
SMILES | Pf Dd2 inh
COc1ccc(NC(=O)c2c(C)oc3ccc(O)c(CN4CCCCCC4)c23)cc1Cl | 0.35µM
O=C(O)C1CCc2nnc(C3CCN(S(=O)(=O)CCC(F)(F)F)CC3)n21 (configuration not stated) | –
CCOc1ccc(CN2C(=O)c3ccccc3Sc3ccc(C(=O)OC)cc32)cc1 | –
O=C(O)c1ccc2nc(-c3cc4cccc(O)c4oc3=O)[nH]c2c1 | –
CC1=C[C@@H](CN)[C@H](C(C)C)C[C@H]1Cc1nc2ccc(Cl)cc2[nH]1 | 11.2µM
c1ccc(CN2CCc3c(sc4ncnc(N5CCOCC5)c34)C2)cc1 | 7.9µM
O=C(COc1ccc(Cl)cc1)Nc1nnc(S(=O)(=O)N2CCc3ccccc32)s1 | –
CC1=C[C@@H](CNCc2ccccc2)[C@H](C(C)C)C[C@H]1Cc1nc2c(C)cccc2[nH]1 | 3.55µM
Cn1c([C@H]2CCN(Cc3ccc(F)c(F)c3)C2)nc2ccccc21 | –
COc1ccc(CNC(=O)c2cc3cc4ccc(C)cc4nc3o2)cc1 | –
O=C(NC1CCCN(c2cc(-c3ccccc3)[nH]n2)C1)c1ccccc1C(F)(F)F (configuration not stated) | –
CCc1ccc(S(=O)(=O)c2cn(C)c3cc(N4CCCC4)c(F)cc3c2=O)cc1 | –
CCOc1ccc(Nc2cc(C(=O)NCc3ccccc3Cl)c3ccccc3n2)cc1 | –
Cc1cn2nc(C(=O)Nc3ccccc3C)cc2c(N(C)Cc2ccccc2)n1 | –
Cc1cc(OCC(=O)Nc2nc3c(s2)CCCC3)cc(C)c1Cl | –
Cc1ccccc1-c1nn(-c2ccc(F)cc2F)cc1CN1CCCC1CCO (configuration not stated) | 7.9µM
Cc1ccc2cc3cc(C(=O)N(C)c4ccccc4C)oc3nc2c1 | 11µM
COc1ccc(NC(=O)N2c3ccccc3CC2c2nc(C(C)C)no2)c(C)c1 (configuration not stated) | –[5.79 µM]
COc1cc(F)cc(-c2ncc3c(n2)OCCN(C)C3=O)c1 | –
CC(C)CC(=O)N1CCC2(CC1)CC(C(=O)N1CCOCC1)N(C)C2 (configuration not stated) | –
COc1ccc(C(=O)N2C[C@@H]3C[C@H](C2)c2c(NS(=O)(=O)c4cccs4)ccc(=O)n2C3)cc1 | –
Cc1ccc(NC(=O)C2CCN(S(=O)(=O)c3c(C)noc3C)CC2)cc1C | –

Screening data deposited in PubChem BioAssay by National Center for Advancing Translational Sciences (NCATS).
